Reference: patent US20220289795, “EFFICIENT METHOD FOR PREPARING PPR PROTEIN AND USE OF THE SAME” (EditForce, Inc., published 2022)

Target: T1, NL_v2_PPR7 (Artificial Sequence)
T1 chain: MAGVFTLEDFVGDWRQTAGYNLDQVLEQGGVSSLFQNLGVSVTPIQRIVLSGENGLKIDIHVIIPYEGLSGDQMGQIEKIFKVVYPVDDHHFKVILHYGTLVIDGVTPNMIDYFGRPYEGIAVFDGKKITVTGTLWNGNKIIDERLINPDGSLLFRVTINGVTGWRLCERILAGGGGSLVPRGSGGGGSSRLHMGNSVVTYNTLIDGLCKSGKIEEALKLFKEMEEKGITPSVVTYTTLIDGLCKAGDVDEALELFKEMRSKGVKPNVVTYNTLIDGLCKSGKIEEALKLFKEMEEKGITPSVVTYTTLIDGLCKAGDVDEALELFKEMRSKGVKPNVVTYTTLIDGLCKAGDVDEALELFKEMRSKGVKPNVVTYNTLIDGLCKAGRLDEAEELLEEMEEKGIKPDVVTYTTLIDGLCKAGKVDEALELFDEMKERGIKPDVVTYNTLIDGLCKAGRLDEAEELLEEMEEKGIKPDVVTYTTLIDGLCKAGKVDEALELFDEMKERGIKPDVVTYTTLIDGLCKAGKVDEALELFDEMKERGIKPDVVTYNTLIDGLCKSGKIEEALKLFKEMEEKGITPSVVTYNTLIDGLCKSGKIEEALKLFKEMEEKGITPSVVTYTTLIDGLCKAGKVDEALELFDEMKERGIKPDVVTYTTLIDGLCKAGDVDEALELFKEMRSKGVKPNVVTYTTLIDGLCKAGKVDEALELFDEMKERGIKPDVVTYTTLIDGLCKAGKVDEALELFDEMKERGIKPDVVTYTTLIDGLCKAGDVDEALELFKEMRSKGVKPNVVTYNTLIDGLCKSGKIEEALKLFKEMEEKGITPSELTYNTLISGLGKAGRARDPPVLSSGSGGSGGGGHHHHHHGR
Assay: RPB-ELISA
Settings: tags: N-terminal luciferase, C-terminal 6xHis; label: 5'-biotin; ssRNA
Experimental: RNA probes consisting of a designed 30-base sequence containing 18 bases of the target sequence and modified by biotinylation at the 5′ end (RNA_1, RNA_2, RNA_3, RNA_4, and RNA_5, SEQ ID NOS: 61 to 65) were synthesized (Grainer). To a streptavidin-coated plate (Thermo fisher), the 5′-end biotinylated RNA probes were added, reaction was allowed at room temperature for 30 minutes, and the plate was washed with a lysis buffer (20 mM Tris-HCl, pH 7.6, 150 mM NaCl, 5 mM MgCl₂, 0.5% NP-40, 1 mM DTT, 0.1% BSA). For background measurement, wells to which RNA was not added, but 100 μL of the lysis buffer, 1 μL of 100 mM DTT, and 1 μL of 40 unit/4 RNase inhibitor (Takara, 2313A) were added were also prepared. Then, 200 μL of a blocking buffer (20 mM Tris-HCl, pH 7.6, 150 mM NaCl, 5 mM MgCl₂, 0.5% NP-40, 1 mM DTT, 1% BSA) was added, and the plate surface was blocked at room temperature for 30 minutes. Then, 100 μL of E. coli lysate containing luciferase-fused PPR protein having a luminescence level of 1.5×10⁸ LU/μL was added to each well, and the binding reaction was allowed at room temperature for 30 minutes. The well was washed 5 times with 200 μL of a washing buffer (20 mM Tris-HCl, pH 7.6, 150 mM NaCl, 5 mM MgCl₂, 0.5% NP-40, 1 mM DTT). […] The background (luminescence signal value obtained with adding the PPR protein and without adding RNA) was subtracted from the luminescences of the samples to which a solution containing each RNA and PPR protein was added, and the obtained values were used as the binding powers between the PPR protein and RNA.
By using the v2 motif, PPR proteins for 23 kinds of target sequences (T_1 to T_3, and T_5 to T_24, SEQ ID NOS: […]) were prepared (NL_v2_PPR1 to 3, and NL_v2_PPR5 to 24, SEQ ID NOS: 56 to 58 and 70 to 88), and RPB-ELISA was used to analyze bindings of all the combinations. The experimental method was the same as that used in Example 3.

Row | Sequence | binding signal [log2 luminescence]
1 | GGUGGUGAGGCCCUGGGC | 21.4
2 | GGUUAGAGAUACAGUGUG | 20.6
3 | GACUCAGGAAUCGGCUCU | 20.5
4 | GUCAGAGGGUUCUGGAUU | 21.1
